# Screens from PubChem BioAssay.
# This is a sample that favours compounds with a hit; in the whole collection about 1% have one here.
# gsp agonist – activates gsp, the McCune-Albright syndrome mutation; gsp mutant cells, cAMP HTRF, 30 min; Potency, µM (titrated, usually from 76.9 µM), without a hit: top-dose activation (cAMP increase), hits mostly activators; actives 0.13% (n = 340,000); AID 624287; active = well fitted activation curve with a large enough effect; inconclusive = small, poorly fitted or top-dose-only effect, or another doubt; inactive = no such curve, though single readings can be large or run the other way; cell line not stated here;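 also: phosphodiesterase inhibitor Ro 20-1724 added with compounds to block cAMP breakdown; potency is read from the fitted curve at half-maximal effect; nearly all actives have a fitted effect of over 60% in size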
#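 Cells stably selected in G418 were plated at 2000/well, grown 16-24 hr, then given compounds in DMSO with the PDE inhibitor […] (300 uM solution added) for 30 min at 37C; cAMP was read by HTRF.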
# gsp antag – antagonizes gsp, the McCune-Albright syndrome mutation; Potency, µM (titrated, usually from 76.9 µM), for inactives: at the top dose activity change, negative = inhibition, actives largely listed as inhibitors; gsp-mutant cells, cAMP HTRF, 30 min; actives 0.4% (n = 340,000); calls by dose curve; cell line not stated here;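 also: intracellular cAMP measured with PDE inhibitor Ro 20-1724 present during compound exposure; potency is read from the fitted curve at half-maximal effect; % is scaled to controls: 0 for no effect and ±100 for the full control effect; nearly all actives have a fitted effect of over 65% in size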
#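 HTRF cAMP read-out (cAMP-d2 plus anti-cAMP antibody-K in lysis buffer, 30 min RT). Before lysis, cells are exposed to compounds with […] for 30 min at 37C in DPBS containing Ca/Mg, BSA and Tween 20.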
# TSHR antag – antagonists of human thyroid stimulating hormone receptor. P16473. TSHR-expressing cells, TSH-stimulated cAMP HTRF, 2 h; stronger effect = lower value. activity change, negative = inhibition, % at 11.5 µM. actives 0.2% (n = 330,000). AID 504810;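 active = activity change below a set negative limit, meaning inhibition stronger than a set level, cut at about -70% in these data; inconclusive = activity change between two set negative limits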; also: % is scaled to controls: 0 for no effect and ±100 for the full control effect
# Target sequence (P16473 whole entry, looked up): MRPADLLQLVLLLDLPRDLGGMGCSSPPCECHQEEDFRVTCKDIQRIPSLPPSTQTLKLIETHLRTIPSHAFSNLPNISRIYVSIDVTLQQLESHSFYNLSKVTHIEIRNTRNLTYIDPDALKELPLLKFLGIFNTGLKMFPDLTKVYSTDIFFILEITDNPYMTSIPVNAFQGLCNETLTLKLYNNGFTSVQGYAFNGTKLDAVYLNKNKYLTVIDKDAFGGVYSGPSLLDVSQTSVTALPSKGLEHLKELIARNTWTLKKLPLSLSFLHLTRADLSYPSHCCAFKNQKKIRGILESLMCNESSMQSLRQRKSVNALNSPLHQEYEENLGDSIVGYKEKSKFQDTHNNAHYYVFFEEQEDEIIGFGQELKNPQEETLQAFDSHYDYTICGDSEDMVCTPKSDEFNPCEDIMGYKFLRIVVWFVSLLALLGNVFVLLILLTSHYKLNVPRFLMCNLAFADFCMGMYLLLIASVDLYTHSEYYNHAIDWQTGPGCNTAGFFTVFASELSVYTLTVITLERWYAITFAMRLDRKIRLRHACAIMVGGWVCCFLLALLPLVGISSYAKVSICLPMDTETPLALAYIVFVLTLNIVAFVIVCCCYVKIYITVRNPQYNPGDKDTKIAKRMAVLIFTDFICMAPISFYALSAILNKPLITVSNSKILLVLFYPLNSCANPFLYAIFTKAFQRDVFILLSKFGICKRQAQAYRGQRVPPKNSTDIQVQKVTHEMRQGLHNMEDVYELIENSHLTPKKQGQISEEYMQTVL
#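 Antagonism was scored as loss of TSH-driven cAMP in TSHR cells, stimulated with 4nM TSH (EC80) for 2 hours at 37 deg C and detected by homogeneous HTRF competition immunoassay.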
# RXFP1 ag – activates the human relaxin receptor RXFP1; actives 0.3% (n = 370,000); AID 2676; HEK293T-RXFP1 cAMP TR-FRET, 30 min; response scale: percent of porcine relaxin response, buffer zero; Q9HBX9; Potency, µM (titrated, usually from 57.5 µM), for inactives: top-dose activation, hits mostly activators; active = well fitted activation curve with a large enough effect; inconclusive = small, poorly fitted or top-dose-only effect; also: potency is read from the fitted curve at half-maximal effect; % is scaled to controls: 0 for no effect and ±100 for the full control effect; nearly all actives have a fitted effect of over 60% in size
#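 HEK293 cells stably expressing RXFP1, treated 30 min at 37C with compounds plus PDE4 inhibitor Ro 20174; cAMP measured by HTRF TR-FRET. Normalized to buffer and 29 nM porcine relaxin; EC50 by Hill fit.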
# RXFP1 antagonist – blocks the human relaxin receptor RXFP1; HEK293-RXFP1, relaxin-stimulated cAMP HTRF, 30 min; stronger effect = lower value; activity change, negative = inhibition, % at 57.5 µM; actives 0.59% (n = 350,000);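 active = activity change of -60% or lower, but not beyond a set lower limit; inconclusive = change between -60% and -40%, or beyond the set limit; inactive = change above -40%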; also: % is scaled to controls: 0 for no effect and ±100 for the full control effect
# Numbers without * were called inactive; ? = inconclusive; . = not tested or not shown; ! = not active in a repeat; [ ] = dose if it differs, or a comment.
SMILES,gsp agonist,gsp antag,TSHR antag,RXFP1 ag,RXFP1 antagonist
CC(C)(C)c1nc(SCC(=O)N2CCCC2)c2ccccc2n1,2.4%[15.4 µM],.,7.7,-1.3%,-10.9
CCCNC(=O)CN1C(=O)CSc2ccc(S(=O)(=O)N3CCC(C)CC3)cc21,.,.,.,-1.4%,3.3
C=CCN1C(=O)/C(=C/c2ccc(OC(C)=O)c(OCC)c2[N+](=O)[O-])SC1=S,-119.4%,25.1µM*,-92.4*,1.8%,-12.1
CC(C)CC(=O)Nc1cccc(C(=O)Nc2ccccc2C(=O)O)c1,12.2%,31.6µM*,-3.4,1.4%,-17.1
CCCCOc1ccccc1Cn1c(=O)sc2ccccc21,.,.,.,0.4%,-68.0*
COC(=O)c1cc(Br)c(=O)n(-c2nccs2)c1,14.1µM*,12.3%,36.8,15.8µM*,12.3
COc1ccc(C2/C(=C(\O)c3ccc4c(c3)OCCO4)C(=O)C(=O)N2Cc2cccnc2)cc1OC (stereo not given),24.2%,13.1%,3.7,18.5%,4.2
COc1cc(CN(C(=O)COc2ccc(C)c(C)c2)c2ccccn2)cc(OC)c1OC,.,.,.,-0.8%,3.6
CC(c1ccccc1)N1C(=O)c2ccc(C(=O)Nc3ccccc3C(=O)O)cc2C1=O (stereo not given),-0.5%,15.8µM*,-13.6,2.3%,-73.7*
CC(=O)N1N=C(c2ccc(C)o2)CC1c1cccc(F)c1 (stereo not given),?,-3.7%,-0.3,-1.3%,-60.8*
COc1ccccc1CNS(=O)(=O)c1cc(-c2cc(C)no2)ccc1C(C)C,-24.0%,-21.6%,-80.1*,-1.6%,0.6
O=C(C1=C[C@@H](c2ccc(C(F)(F)F)cc2)C[C@@H](OCCCCO)O1)N1CCCCCCC1,.,11.2µM*,.,.,.
COc1ccc(NC(=S)NC(=O)/C=C/c2ccco2)c(OC)c1,-6.2%,?,-22.4,1.3%,-80.5*
Cc1cc(C)c(S(=O)(=O)Nc2ccc(-c3ccc(N4CCCCC4)nn3)cc2)c(C)c1,.,.,.,-0.5%,-25.2
O=c1[nH]c2ccccc2n1CCCN1CCN(C(c2ccccc2)c2ccccc2)CC1,.,.,-0.3,4.1%,-75.3*
COc1ccc(OC)c(NC(=O)N2CC(C)Oc3ccc(C)cc32)c1 (stereo not given),.,.,.,-0.5%,?
Cn1nc(C(F)(F)F)c(-c2cccc(C(F)(F)F)c2)c1NC(=O)CSCC(=O)O,?,12.6%,-74.4*,0.8%,-3.6
O=C(c1ccccc1)c1ccc2nc(-c3ccco3)c(-c3ccco3)nc2c1,-15.5%[15.4 µM],-11.7%,-10.5,3.2%,-90.4*
CC(=O)c1c(O)cc(O)c(C(C)=O)c1O,.,?,-94.3*,0.3%,.
COc1ccc(OC)c(NC(=O)CSc2nc3[nH]c(=O)[nH]c(=O)c3s2)c1,-4.1%[15.4 µM],4.3%,.,.,-6.9
CCCOc1cccc(C2/C(=C(/O)c3ccc4c(c3)CC(C)O4)C(=O)C(=O)N2CCN2CCOCC2)c1 (stereo not given),?,-3.1%,-11.4,25.1µM*,16.5
Cc1ccc(C)c(NS(=O)(=O)c2ccc3c4c(cccc24)C(=O)N3)c1,.,.,.,0.4%,-78.7*
COc1ccccc1C(=O)Nc1ccc2ccccc2c1,8.3%,-10.3%,.,.,14.2
COC(=O)c1sc(NC(=O)c2cc(-c3ccccc3)nc3ccccc23)c(C#N)c1C,-12.7%,?,-48.4,1.5%,-19.3
CCc1ccc(NC(=O)C2CCN(S(=O)(=O)c3cnc[nH]3)CC2)cc1,-14.7%,12.0%,-0.9,-1.7%,12.0
SMILES,gsp agonist,gsp antag,TSHR antag,RXFP1 ag,RXFP1 antagonist
CC(=O)c1cc(-c2ccccc2)n(CC(=O)Nc2ccc(C)cc2C)c1C,.,.,.,-0.5%,6.5
COc1ccc(C(=O)c2ccccc2)c2c(O)ccc(C(=O)c3ccccc3)c12,-10.9%,28.2µM*,?,0.2%,-20.7
COc1ccc(CCNc2oc(Cc3cccc4ccccc34)nc2C#N)cc1OC,-17.6%,?,-24.1,1.3%,-0.5
N#Cc1c2n(c3c(=O)n(Cc4ccc(Cl)cc4)cnc13)CCCC2,?,15.4%,-8.6,3.6%,-17.8
COC(=O)c1c(NC(C)=O)sc2c1CCN(Cc1ccccc1)C2,?,-2.3%,-9.1,5.1%,-0.4
CCN(C(=O)c1cc2c(=O)n3ccccc3nc2s1)C1CCCCC1,-2.1%[15.4 µM],.,2.7,27.6%,-2.2
CCOc1cc(NC(=O)C2CC2)c(OCC)cc1NC(=O)c1cccc(F)c1,-8.9%[15.4 µM],17.0%,-89.4*,4.7%,3.1
Cc1nc2nc[nH]n2c(=O)c1NS(=O)(=O)c1ccc(Br)cc1,.,.,.,0.1%,-4.2
Cc1cccc(N2C(=O)CCSC23C(=O)N(Cc2ccc(F)cc2)c2ccccc23)c1 (stereo not given),.,.,.,-2.0%,-63.1*
COc1ccccc1CNC(=O)CCCCn1c(=O)c2ccccc2n(Cc2ccccc2C)c1=O,.,.,.,-2.7%,.
CN1c2ccsc2C(O)=C(C(=S)Nc2ccc(F)c(Cl)c2)S1(=O)=O,-23.3%,35.5µM*,-13.1,0.8%,3.1
Cc1ccccc1N(C(=O)c1snc(C(N)=O)c1N)C(C(=O)NCC1CCCO1)c1ccc(F)cc1 (stereo not given),9.5%[15.4 µM],-15.3%,14.7,0.7%,-90.3*
O=C(/C=C/c1ccccc1)NNC(=O)c1cccc(Cl)c1,-14.3%,5.7%,-2.9,1.3%,0.0
CCOC(=O)c1c(NC(=S)NCCc2ccccc2)sc2c1CC(C(C)C)OC2 (stereo not given),29.2%,-6.4%,-2.0,-0.2%,15.2
CCN(CCNC(=O)c1ccc(CSc2nc3ccncc3[nH]2)cc1)c1ccccc1,-233.3%,-6.1%,33.2,0.2%,.
Cc1cccc(N2CCN(C(=O)CCCSc3nc4ccccc4[nH]3)CC2)c1C,-2.8%,44.7µM*,-1.4,2.1%,-28.7
COc1ccc(CNC(=O)Cn2c(=O)oc3cc(S(=O)(=O)NCc4ccccc4)ccc32)cc1,.,.,.,-0.9%,-31.5
CCc1nnc(NC(=O)c2nc(S(=O)(=O)Cc3cccc(C)c3)ncc2Cl)s1,-19.5%[15.4 µM],15.8µM*,-32.5,-4.0%,-34.3
COc1ccc(C)cc1NC(=O)c1cc(S(=O)(=O)N2CCc3ccccc3C2)ccc1F,.,.,.,0.6%,-1.3
COCCCNC(=O)Cn1c(=O)nc(-c2ccccc2)c2ccccc21,.,.,.,3.4%,16.7
COc1ccccc1Nc1c2c(nc3ccc(NC(=O)c4cccc(OC)c4OC)cc13)CCCC2,.,.,.,0.6%,-29.0
Cc1cc(C)c2cc(C(=O)Nc3ccc(C)c(F)c3)[nH]c2c1,25.4%,-4.2%,-1.1,0.6%,-15.1
Cc1ccc(C(C)(C)C)cc1S(=O)(=O)Nc1cccc(C(=O)N2CCN(c3ccccn3)CC2)c1,-18.9%,39.8µM*,-8.3,0.6%,?
